Where “and” joins values, the source holds several entries; their conditions need not be identical. Identical values can stand only once. The campaign covered roughly 5,500 compounds. About 2,000 (36%) were called active. Another 18% or so got no clear call; they are omitted. This is one part of the list. Unmarked numbers belong to inactive results. No stated cut-off is given here; in the data, active means normalized growth mostly below about 0.91 (no sharp cut-off); inconclusive means no clear call, values can overlap the other calls; inactive means mostly above about 0.92.
Assay: chemical genetic growth profiling, strain panel (AID 1159580);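 further: tested at 20 µM; growth read once vehicle control cultures reached saturation at 30 °C; 1 = growth at the plate median or of vehicle wells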
Details: growth OD

Structure (SMILES): Cc1ncc(CNC(=O)N(CCCl)N=O)c(N)n1
- normalized growth (S. cerevisiae deletion strains, locus YJR075W, strain HOC1, stronger effect = lower value): 1.01
- normalized growth (S. cerevisiae deletion strains, locus YKL009W, strain mrt4, stronger effect = lower value): 0.976
- normalized growth (S. cerevisiae deletion strains, locus YKL068W, stronger effect = lower value): 1
- normalized growth (S. cerevisiae deletion strains, locus YKL085W, strain MDH1 (second series), stronger effect = lower value): 0.996
- normalized growth (S. cerevisiae deletion strains, locus YKL085W, strain MDH1, stronger effect = lower value): 0.996
- normalized growth (S. cerevisiae deletion strains, locus YKL160W, strain elf1, stronger effect = lower value): 0.996
- normalized growth (S. cerevisiae deletion strains, locus YKL190W, strain CNB1, stronger effect = lower value): 1.01
- normalized growth (S. cerevisiae deletion strains, locus YKR001C, strain vps1, stronger effect = lower value): 0.974
- normalized growth (S. cerevisiae deletion strains, locus YKR026C, strain gcn3, stronger effect = lower value): 1.02
- normalized growth (S. cerevisiae deletion strains, locus YKR091W, strain srl3, stronger effect = lower value): 1
- normalized growth (S. cerevisiae deletion strains, locus YLL001W, strain dnm1, stronger effect = lower value): 0.97
- normalized growth (S. cerevisiae deletion strains, locus YLL026W, stronger effect = lower value): 1.01
- normalized growth (S. cerevisiae deletion strains, locus YLL041C, strain sdh2, stronger effect = lower value): 1.01
- normalized growth (S. cerevisiae deletion strains, locus YLR027C, strain aat2, stronger effect = lower value): 0.99
- normalized growth (S. cerevisiae deletion strains, locus YLR039C, strain RIC1, stronger effect = lower value): 1.04
- normalized growth (S. cerevisiae deletion strains, locus YLR058C, strain SHM2, stronger effect = lower value): 1.02
- normalized growth (S. cerevisiae deletion strains, locus YLR102C, strain apc9, stronger effect = lower value): 0.983
- normalized growth (S. cerevisiae deletion strains, locus YLR113W, strain HOG1, stronger effect = lower value): 0.982
- normalized growth (S. cerevisiae deletion strains, locus YLR221C, strain rsa3, stronger effect = lower value): 1.03
- normalized growth (S. cerevisiae deletion strains, locus YLR258W, strain gsy2, stronger effect = lower value): 1
- normalized growth (S. cerevisiae deletion strains, locus YLR262C, strain YPT6 (second series), stronger effect = lower value): 1.07
- normalized growth (S. cerevisiae deletion strains, locus YLR262C, strain YPT6, stronger effect = lower value): 1.03
- normalized growth (S. cerevisiae deletion strains, locus YLR268W, strain sec22, stronger effect = lower value): 0.983
- normalized growth (S. cerevisiae deletion strains, locus YLR320W, strain mms22, stronger effect = lower value): 1.03
- normalized growth (S. cerevisiae deletion strains, locus YLR330W, strain CHS5, stronger effect = lower value): 1.02
- normalized growth (S. cerevisiae deletion strains, locus YLR342W, strain FKS1 (second series), stronger effect = lower value): 1.01
- normalized growth (S. cerevisiae deletion strains, locus YLR342W, strain FKS1, stronger effect = lower value): 1.02
- normalized growth (S. cerevisiae deletion strains, locus YLR357W, strain rsc2, stronger effect = lower value): 1.02
- normalized growth (S. cerevisiae deletion strains, locus YLR370C, strain arc18, stronger effect = lower value): 1.01
- normalized growth (S. cerevisiae deletion strains, locus YLR371W, strain rom2, stronger effect = lower value): 0.981
- normalized growth (S. cerevisiae deletion strains, locus YLR384C, strain iki3, stronger effect = lower value): 1.03
- normalized growth (S. cerevisiae deletion strains, locus YLR418C, strain cdc73, stronger effect = lower value): 0.965
- normalized growth (S. cerevisiae deletion strains, locus YML016C, strain PPZ1, stronger effect = lower value): 1.02
- normalized growth (S. cerevisiae deletion strains, locus YML032C, strain rad52, stronger effect = lower value): 0.903 (active)
- normalized growth (S. cerevisiae deletion strains, locus YML120C, strain ndi1, stronger effect = lower value): 0.991
- normalized growth (S. cerevisiae deletion strains, locus YML124C, strain tub3, stronger effect = lower value): 0.989
- normalized growth (S. cerevisiae deletion strains, locus YMR058W, strain fet3, stronger effect = lower value): 1.02
- normalized growth (S. cerevisiae deletion strains, locus YMR078C, strain ctf18, stronger effect = lower value): 0.964
- normalized growth (S. cerevisiae deletion strains, locus YMR125W, strain sto1, stronger effect = lower value): 1
- normalized growth (S. cerevisiae deletion strains, locus YMR129W, stronger effect = lower value): 1.02
- normalized growth (S. cerevisiae deletion strains, locus YMR205C, strain PFK2, stronger effect = lower value): 1.01
- normalized growth (S. cerevisiae deletion strains, locus YMR223W, strain ubp8, stronger effect = lower value): 0.994
- normalized growth (S. cerevisiae deletion strains, locus YMR231W, strain pep5, stronger effect = lower value): 1
- normalized growth (S. cerevisiae deletion strains, locus YMR263W, strain SAP30, stronger effect = lower value): 1.01
- normalized growth (S. cerevisiae deletion strains, locus YMR307W, strain GAS1, stronger effect = lower value): 0.992 and 1.01
- normalized growth (S. cerevisiae deletion strains, locus YNL067W, strain RPL9B, stronger effect = lower value): 1.01
- normalized growth (S. cerevisiae deletion strains, locus YNL071W, strain lat1, stronger effect = lower value): 1.01
- normalized growth (S. cerevisiae deletion strains, locus YNL128W, strain TEP1, stronger effect = lower value): 1.01 and 1
- normalized growth (S. cerevisiae deletion strains, locus YNL153C, strain GIM3, stronger effect = lower value): 1.02 and 0.991
- normalized growth (S. cerevisiae deletion strains, locus YNL175C, strain NOP13, stronger effect = lower value): 0.997
- normalized growth (S. cerevisiae deletion strains, locus YNL183C, strain NPR1, stronger effect = lower value): 0.913
- normalized growth (S. cerevisiae deletion strains, locus YNL197C, strain WHI3, stronger effect = lower value): 0.999
- normalized growth (S. cerevisiae deletion strains, locus YNL209W, strain ssb2, stronger effect = lower value): 0.992
- normalized growth (S. cerevisiae deletion strains, locus YNL224C, strain SQS1, stronger effect = lower value): 1.01
- normalized growth (S. cerevisiae deletion strains, locus YNL233W, strain BNI4, stronger effect = lower value): 1.01
- normalized growth (S. cerevisiae deletion strains, locus YNL248C, strain rpa49, stronger effect = lower value): 1.02
- normalized growth (S. cerevisiae deletion strains, locus YNL250W, strain rad50, stronger effect = lower value): 0.972
- normalized growth (S. cerevisiae deletion strains, locus YNL271C, strain bni1, stronger effect = lower value): 0.979
- normalized growth (S. cerevisiae deletion strains, locus YNL298W, strain CLA4, stronger effect = lower value): 0.996
- normalized growth (S. cerevisiae deletion strains, locus YNL307C, strain MCK1, stronger effect = lower value): 1
- normalized growth (S. cerevisiae deletion strains, locus YNL322C, strain KRE1 (second series), stronger effect = lower value): 0.937
- normalized growth (S. cerevisiae deletion strains, locus YNL322C, strain KRE1, stronger effect = lower value): 1.01
- normalized growth (S. cerevisiae deletion strains, locus YNR049C, strain mso1, stronger effect = lower value): 1.02
- normalized growth (S. cerevisiae deletion strains, locus YNR052C, strain pop2, stronger effect = lower value): 0.983
- normalized growth (S. cerevisiae deletion strains, locus YOL006C, strain TOP1, stronger effect = lower value): 1.02
- normalized growth (S. cerevisiae deletion strains, locus YOL012C, strain htz1): 1.04
- normalized growth (S. cerevisiae deletion strains, locus YOL147C, strain pex11, stronger effect = lower value): 0.978
- normalized growth (S. cerevisiae deletion strains, locus YOR001W, strain rrp6, stronger effect = lower value): 1.03
- normalized growth (S. cerevisiae deletion strains, locus YOR061W, strain CKA2, stronger effect = lower value): 1.02
- normalized growth (S. cerevisiae deletion strains, locus YOR069W, strain VPS5, stronger effect = lower value): 1.02
- normalized growth (S. cerevisiae deletion strains, locus YOR070C, strain gyp1, stronger effect = lower value): 1.03
- normalized growth (S. cerevisiae deletion strains, locus YOR080W, strain dia2, stronger effect = lower value): 1.01
- normalized growth (S. cerevisiae deletion strains, locus YOR083W, strain WHI5 (second series), stronger effect = lower value): 1.01
- normalized growth (S. cerevisiae deletion strains, locus YOR083W, strain WHI5, stronger effect = lower value): 0.979
- normalized growth (S. cerevisiae deletion strains, locus YOR106W, strain vam3, stronger effect = lower value): 0.959
- normalized growth (S. cerevisiae deletion strains, locus YOR136W, strain idh2, stronger effect = lower value): 0.981
- normalized growth (S. cerevisiae deletion strains, locus YOR144C, strain elg1, stronger effect = lower value): 0.978
- normalized growth (S. cerevisiae deletion strains, locus YOR184W, strain ser1, stronger effect = lower value): 0.989
- normalized growth (S. cerevisiae deletion strains, locus YOR231W, strain MKK1, stronger effect = lower value): 0.953
- normalized growth (S. cerevisiae deletion strains, locus YOR265W, strain rbl2, stronger effect = lower value): 1.01
- normalized growth (S. cerevisiae deletion strains, locus YOR270C, strain vph1, stronger effect = lower value): 1.03
- normalized growth (S. cerevisiae deletion strains, locus YOR290C, strain snf2, stronger effect = lower value): 0.993
- normalized growth (S. cerevisiae deletion strains, locus YOR316C, strain cot1, stronger effect = lower value): 0.99
- normalized growth (S. cerevisiae deletion strains, locus YPL051W, strain arl3, stronger effect = lower value): 0.974
- normalized growth (S. cerevisiae deletion strains, locus YPL055C, strain LGE1, stronger effect = lower value): 1.02
- normalized growth (S. cerevisiae deletion strains, locus YPL078C, strain atp4, stronger effect = lower value): 0.98
- normalized growth (S. cerevisiae deletion strains, locus YPL106C, strain sse1, stronger effect = lower value): 1.02
- normalized growth (S. cerevisiae deletion strains, locus YPL240C, strain hsp82, stronger effect = lower value): 1.01
- normalized growth (S. cerevisiae deletion strains, locus YPL241C, strain CIN2, stronger effect = lower value): 1.02
- normalized growth (S. cerevisiae deletion strains, locus YPL256C, strain CLN2, stronger effect = lower value): 0.989
- normalized growth (S. cerevisiae deletion strains, locus YPR119W, strain clb2, stronger effect = lower value): 0.978
- normalized growth (S. cerevisiae deletion strains, locus YPR141C, strain kar3, stronger effect = lower value): 0.987
- normalized growth (S. cerevisiae deletion strains, locus YPR163C, strain tif3, stronger effect = lower value): 0.98
- normalized growth (S. cerevisiae deletion strains, locus YPR167C, strain met16, stronger effect = lower value): 0.982
- normalized growth (S. cerevisiae deletion strains, strain wtn01, stronger effect = lower value): 0.987
- normalized growth (S. cerevisiae strains, strain wild type, stronger effect = lower value): 1.01
